Reference: publication PMC7862700, “An all-to-all approach to the identification of sequence-specific readers for epigenetic DNA modifications on cytosine”

How the values were obtained:
Assay in all cases: DAPPL (digital affinity profiling via proximity ligation, sequencing); 10 mM Tris-HCl pH 7.5, 50 mM NaCl, 1 mM DTT, 4% glycerol, room temperature, 30 min; GST-TFs on glutathione beads, 16-mer random dsDNA library, 0.1% formaldehyde crosslink after washing; high values mean tight binding
Conditions in all cases: protein: recombinant; tags: N-terminal GST; dsDNA, one strand shown
FLI1 = target: T1, FLI1 (Homo sapiens, UniProt Q01543 1-452)
T1 sequence: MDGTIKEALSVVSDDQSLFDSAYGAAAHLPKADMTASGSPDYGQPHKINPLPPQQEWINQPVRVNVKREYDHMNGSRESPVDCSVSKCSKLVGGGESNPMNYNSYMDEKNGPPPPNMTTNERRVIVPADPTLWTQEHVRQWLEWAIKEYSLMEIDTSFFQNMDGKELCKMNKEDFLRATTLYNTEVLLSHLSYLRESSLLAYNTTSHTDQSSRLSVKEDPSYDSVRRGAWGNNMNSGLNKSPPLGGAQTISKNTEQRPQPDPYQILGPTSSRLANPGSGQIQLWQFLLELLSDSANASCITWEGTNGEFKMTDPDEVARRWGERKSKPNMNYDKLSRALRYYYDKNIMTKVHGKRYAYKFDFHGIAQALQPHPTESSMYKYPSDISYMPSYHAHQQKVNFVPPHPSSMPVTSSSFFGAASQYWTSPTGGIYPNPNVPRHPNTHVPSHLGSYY
In short: (§1)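 Pools were built from human transcription factors expressed in yeast as GST fusions, captured on glutathione beads and DNA-barcoded, along with a tag-only sample. Incubation with 200 nmole of a 16-mer random double-stranded DNA library lasted 30 min at room temperature in Tris/NaCl/DTT/glycerol buffer, and was followed by washing, 0.1% formaldehyde crosslinking, proximity ligation, PCR amplification and Illumina NextSeq500 sequencing. Binding signal is the quotient of each hexamer's read frequency for a factor and its frequency for the tag-only sample.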

GABPA = target: T2, GABPA (Homo sapiens, UniProt Q06546 1-454)
T2 sequence: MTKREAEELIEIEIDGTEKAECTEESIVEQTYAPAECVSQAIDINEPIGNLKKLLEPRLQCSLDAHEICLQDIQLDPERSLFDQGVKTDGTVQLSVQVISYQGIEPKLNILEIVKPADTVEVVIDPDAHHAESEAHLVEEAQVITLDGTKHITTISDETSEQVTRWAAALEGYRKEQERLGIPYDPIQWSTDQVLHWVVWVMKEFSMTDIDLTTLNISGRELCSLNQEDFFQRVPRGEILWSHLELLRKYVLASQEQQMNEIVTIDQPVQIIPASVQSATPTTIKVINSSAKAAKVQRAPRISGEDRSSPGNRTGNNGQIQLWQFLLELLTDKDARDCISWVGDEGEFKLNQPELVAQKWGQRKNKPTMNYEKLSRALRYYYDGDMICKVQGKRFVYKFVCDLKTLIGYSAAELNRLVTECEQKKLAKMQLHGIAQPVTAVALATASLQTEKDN
In short: as §1

ELF1 = ELF1 (Homo sapiens, UniProt P32519 1-619)
In short: as §1

EHF = target: T3, EHF (Homo sapiens, UniProt Q9NZC4 1-300)
T3 sequence: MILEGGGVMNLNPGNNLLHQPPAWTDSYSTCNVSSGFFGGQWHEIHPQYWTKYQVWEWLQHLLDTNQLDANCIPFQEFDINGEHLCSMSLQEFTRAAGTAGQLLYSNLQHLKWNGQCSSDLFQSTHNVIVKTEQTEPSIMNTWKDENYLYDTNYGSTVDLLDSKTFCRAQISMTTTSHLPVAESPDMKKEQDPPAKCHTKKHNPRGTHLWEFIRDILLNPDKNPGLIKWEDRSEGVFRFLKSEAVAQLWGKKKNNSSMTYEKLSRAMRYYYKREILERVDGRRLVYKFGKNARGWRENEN
In short: as §1

SPIB = SPIB (Homo sapiens, UniProt Q01892 1-262)
In short: as §1

ELK3 = target: T4, ELK3 (Homo sapiens, UniProt P41970 1-407)
T4 sequence: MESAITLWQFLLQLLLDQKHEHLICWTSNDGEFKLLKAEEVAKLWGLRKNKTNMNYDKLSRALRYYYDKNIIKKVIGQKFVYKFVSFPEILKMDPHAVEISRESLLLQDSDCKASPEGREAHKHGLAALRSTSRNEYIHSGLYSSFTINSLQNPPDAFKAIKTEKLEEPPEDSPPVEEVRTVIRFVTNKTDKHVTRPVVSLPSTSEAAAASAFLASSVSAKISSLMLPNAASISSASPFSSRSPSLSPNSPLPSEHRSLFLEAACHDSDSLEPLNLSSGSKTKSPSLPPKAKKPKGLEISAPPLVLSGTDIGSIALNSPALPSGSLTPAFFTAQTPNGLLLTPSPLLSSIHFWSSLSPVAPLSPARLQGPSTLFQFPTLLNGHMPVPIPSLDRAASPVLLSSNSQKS
In short: as §1

ETV5 = ETV5 (Homo sapiens, UniProt P41161 1-510)
In short: as §1

ELF4 = ELF4 (Homo sapiens, UniProt Q99607 1-663)
In short: as §1

ETV2 = target: T5, ETV2 (Homo sapiens, UniProt O00321 1-342)
T5 sequence: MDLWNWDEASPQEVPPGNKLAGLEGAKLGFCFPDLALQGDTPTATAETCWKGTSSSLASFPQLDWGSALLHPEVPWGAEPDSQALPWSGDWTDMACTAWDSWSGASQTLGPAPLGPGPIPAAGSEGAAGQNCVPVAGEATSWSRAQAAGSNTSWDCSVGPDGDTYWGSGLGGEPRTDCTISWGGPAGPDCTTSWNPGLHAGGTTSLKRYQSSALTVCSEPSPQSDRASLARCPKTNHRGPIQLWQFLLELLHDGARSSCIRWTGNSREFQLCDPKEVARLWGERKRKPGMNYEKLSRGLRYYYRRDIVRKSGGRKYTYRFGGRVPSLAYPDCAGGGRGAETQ
In short: as §1

ETV1 = ETV1 (Homo sapiens, UniProt P50549 1-477)
In short: as §1

ETV3L = target: T6, ETV3L (Homo sapiens, UniProt Q6ZN32 1-361)
T6 sequence: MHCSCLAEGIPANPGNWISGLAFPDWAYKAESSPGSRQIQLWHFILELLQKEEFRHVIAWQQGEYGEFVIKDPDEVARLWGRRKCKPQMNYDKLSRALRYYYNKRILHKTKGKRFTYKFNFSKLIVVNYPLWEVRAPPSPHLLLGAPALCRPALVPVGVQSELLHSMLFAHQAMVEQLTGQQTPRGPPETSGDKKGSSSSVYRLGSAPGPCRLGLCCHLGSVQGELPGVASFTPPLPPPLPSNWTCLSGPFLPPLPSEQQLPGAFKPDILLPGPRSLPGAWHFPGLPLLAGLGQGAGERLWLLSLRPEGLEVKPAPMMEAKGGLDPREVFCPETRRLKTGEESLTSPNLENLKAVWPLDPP
In short: as §1

ETV3 = target: T7, ETV3 (Homo sapiens, UniProt P41162-2 1-143)
T7 sequence: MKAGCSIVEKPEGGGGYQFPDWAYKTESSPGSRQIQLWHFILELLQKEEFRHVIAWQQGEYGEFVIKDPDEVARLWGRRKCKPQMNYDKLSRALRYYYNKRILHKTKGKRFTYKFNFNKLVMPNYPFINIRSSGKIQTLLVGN
In short: as §1

ELK1 = target: T8, ELK1 (Homo sapiens, UniProt P19419 1-428)
T8 sequence: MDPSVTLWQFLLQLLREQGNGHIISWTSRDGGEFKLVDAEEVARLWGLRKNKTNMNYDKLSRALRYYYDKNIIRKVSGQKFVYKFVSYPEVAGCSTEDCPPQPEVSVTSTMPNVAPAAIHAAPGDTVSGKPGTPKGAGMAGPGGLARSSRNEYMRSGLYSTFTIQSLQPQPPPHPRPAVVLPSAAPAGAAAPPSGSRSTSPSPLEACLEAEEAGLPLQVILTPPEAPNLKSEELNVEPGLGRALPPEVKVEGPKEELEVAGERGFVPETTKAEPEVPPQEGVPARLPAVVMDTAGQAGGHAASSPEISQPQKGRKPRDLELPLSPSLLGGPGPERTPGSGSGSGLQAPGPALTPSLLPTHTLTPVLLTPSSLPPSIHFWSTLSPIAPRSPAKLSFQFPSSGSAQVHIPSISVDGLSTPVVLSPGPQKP
In short: as §1

SPI1 = SPI1 (Homo sapiens, UniProt P17947 1-270)
In short: as §1

ERF = target: T9, ERF (Homo sapiens, UniProt P50548 1-548)
T9 sequence: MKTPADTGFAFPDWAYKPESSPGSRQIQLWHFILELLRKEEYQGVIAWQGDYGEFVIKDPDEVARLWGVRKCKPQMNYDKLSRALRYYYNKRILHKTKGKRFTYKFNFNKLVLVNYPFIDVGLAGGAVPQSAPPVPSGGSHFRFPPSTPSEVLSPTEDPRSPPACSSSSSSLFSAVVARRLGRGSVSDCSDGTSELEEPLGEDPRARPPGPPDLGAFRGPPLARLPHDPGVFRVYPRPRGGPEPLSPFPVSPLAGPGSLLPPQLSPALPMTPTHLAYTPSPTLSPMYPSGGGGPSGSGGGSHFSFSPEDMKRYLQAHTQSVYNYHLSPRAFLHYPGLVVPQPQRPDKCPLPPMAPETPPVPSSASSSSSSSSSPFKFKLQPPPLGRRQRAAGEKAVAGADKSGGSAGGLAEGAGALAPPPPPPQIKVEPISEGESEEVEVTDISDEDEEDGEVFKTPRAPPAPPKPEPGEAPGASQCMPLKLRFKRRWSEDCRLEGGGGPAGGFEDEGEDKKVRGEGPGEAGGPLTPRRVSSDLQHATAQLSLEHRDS
In short: as §1

ETS2 = target: T10, ETS2 (Homo sapiens, UniProt P15036 1-469)
T10 sequence: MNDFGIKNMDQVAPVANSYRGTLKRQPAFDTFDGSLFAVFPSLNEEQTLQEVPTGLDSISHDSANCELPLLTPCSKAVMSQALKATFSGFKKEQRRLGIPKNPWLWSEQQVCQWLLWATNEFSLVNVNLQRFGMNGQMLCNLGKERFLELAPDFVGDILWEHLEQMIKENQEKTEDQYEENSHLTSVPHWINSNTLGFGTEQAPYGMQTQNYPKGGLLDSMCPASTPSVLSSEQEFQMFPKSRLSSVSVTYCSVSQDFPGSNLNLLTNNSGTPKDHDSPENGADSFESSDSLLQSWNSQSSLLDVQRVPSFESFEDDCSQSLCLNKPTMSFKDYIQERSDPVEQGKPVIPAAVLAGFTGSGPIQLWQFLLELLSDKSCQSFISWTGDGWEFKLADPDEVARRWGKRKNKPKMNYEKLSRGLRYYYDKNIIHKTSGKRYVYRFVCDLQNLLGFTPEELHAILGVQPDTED
In short: as §1

ETV6 = ETV6 (Homo sapiens, UniProt P41212 1-452)
In short: as §1

ELF1, sequence (P32519 whole entry): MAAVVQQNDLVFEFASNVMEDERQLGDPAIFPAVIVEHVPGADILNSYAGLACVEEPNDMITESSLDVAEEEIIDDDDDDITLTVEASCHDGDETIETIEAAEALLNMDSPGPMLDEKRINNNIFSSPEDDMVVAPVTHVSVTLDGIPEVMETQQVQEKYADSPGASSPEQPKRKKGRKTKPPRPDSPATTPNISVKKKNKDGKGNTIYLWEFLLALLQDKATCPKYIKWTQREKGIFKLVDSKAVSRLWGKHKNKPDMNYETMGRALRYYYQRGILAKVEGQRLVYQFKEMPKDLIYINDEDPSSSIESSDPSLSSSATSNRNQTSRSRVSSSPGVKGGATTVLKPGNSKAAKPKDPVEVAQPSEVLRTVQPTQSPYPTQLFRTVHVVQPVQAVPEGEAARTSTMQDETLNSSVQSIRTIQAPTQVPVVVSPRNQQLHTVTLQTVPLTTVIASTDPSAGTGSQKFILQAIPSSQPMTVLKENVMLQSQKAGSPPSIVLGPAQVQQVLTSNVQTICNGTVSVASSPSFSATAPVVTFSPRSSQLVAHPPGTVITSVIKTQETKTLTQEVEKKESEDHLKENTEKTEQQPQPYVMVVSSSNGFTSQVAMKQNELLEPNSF
SPIB, sequence (Q01892 whole entry): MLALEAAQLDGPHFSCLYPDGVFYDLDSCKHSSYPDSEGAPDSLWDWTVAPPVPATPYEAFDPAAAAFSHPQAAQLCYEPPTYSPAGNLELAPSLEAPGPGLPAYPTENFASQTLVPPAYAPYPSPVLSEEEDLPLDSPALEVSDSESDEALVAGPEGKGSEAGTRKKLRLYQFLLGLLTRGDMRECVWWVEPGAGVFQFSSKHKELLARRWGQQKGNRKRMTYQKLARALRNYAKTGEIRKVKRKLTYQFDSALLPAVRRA
ETV5, sequence (P41161 whole entry): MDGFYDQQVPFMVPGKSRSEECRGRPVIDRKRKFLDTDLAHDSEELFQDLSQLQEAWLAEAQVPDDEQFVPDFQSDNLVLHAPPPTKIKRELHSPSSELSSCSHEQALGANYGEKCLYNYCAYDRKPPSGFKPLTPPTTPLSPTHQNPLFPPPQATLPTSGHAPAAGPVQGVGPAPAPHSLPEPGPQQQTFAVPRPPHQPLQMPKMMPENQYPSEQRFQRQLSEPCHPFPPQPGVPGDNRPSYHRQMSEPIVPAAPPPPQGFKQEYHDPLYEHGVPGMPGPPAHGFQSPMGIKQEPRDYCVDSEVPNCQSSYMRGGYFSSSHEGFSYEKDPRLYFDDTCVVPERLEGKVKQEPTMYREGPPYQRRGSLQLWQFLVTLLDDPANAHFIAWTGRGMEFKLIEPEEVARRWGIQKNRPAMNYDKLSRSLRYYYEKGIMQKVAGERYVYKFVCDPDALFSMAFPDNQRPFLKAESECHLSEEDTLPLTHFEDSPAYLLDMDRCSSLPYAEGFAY
ETV1, sequence (P50549 whole entry): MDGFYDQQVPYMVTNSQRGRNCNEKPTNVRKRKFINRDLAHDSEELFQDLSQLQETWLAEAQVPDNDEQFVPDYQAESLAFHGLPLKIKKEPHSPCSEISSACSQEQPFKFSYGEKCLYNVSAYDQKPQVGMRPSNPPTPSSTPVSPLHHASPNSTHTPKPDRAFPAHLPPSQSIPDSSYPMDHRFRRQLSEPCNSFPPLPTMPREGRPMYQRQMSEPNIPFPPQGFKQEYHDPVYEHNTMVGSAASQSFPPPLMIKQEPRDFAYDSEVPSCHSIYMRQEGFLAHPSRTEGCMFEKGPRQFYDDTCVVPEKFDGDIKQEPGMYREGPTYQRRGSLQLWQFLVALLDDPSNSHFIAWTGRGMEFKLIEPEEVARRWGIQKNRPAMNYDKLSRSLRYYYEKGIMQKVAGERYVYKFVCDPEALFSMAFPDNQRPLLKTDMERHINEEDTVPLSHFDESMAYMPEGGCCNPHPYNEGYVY
ELF4, sequence (Q99607 whole entry): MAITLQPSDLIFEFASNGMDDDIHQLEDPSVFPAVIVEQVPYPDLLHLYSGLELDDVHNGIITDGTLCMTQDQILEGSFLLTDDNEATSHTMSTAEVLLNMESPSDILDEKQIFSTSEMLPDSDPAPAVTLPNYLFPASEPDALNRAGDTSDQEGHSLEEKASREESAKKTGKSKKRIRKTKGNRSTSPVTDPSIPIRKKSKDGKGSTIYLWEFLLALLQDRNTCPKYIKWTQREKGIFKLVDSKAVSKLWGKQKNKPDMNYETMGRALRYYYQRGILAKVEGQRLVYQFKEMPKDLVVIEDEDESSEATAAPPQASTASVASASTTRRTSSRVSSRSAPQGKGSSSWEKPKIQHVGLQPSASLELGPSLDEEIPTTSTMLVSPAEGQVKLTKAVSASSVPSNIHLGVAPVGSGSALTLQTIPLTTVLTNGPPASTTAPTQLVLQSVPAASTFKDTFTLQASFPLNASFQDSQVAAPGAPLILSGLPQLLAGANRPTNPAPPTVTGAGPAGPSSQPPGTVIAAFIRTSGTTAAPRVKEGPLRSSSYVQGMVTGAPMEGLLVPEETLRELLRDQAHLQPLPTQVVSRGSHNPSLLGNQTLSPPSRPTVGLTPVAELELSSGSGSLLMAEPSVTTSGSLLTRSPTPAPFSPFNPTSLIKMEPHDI
ETV6, sequence (P41212 whole entry): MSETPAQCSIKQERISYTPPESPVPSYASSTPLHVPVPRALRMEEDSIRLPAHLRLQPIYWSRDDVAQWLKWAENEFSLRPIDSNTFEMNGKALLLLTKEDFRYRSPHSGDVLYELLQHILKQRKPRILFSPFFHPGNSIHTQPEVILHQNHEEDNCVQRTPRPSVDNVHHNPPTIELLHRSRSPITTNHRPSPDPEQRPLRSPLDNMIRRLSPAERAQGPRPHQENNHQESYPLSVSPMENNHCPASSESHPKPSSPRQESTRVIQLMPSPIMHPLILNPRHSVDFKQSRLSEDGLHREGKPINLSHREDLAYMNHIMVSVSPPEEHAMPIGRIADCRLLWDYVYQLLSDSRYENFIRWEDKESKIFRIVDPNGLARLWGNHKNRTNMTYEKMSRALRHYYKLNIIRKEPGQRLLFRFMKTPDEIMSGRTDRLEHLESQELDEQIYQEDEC

Sequence | binding signal (FLI1) | binding signal (GABPA) | binding signal (ELF1) | binding signal (EHF) | binding signal (SPIB) | binding signal (ELK3) | binding signal (ETV5) | binding signal (ELF4) | binding signal (ETV2) | binding signal (ETV1) | binding signal (ETV3L) | binding signal (ETV3) | binding signal (ELK1) | binding signal (SPI1) | binding signal (ERF) | binding signal (ETS2) | binding signal (ETV6)
GGACTC | 1.08 fold enrichment (6-mer frequency, TF over GST control) | 1.07 fold enrichment (6-mer frequency, TF over GST control) | 1.09 fold enrichment (6-mer frequency, TF over GST control) | 1.12 fold enrichment (6-mer frequency, TF over GST control) | 1.05 fold enrichment (6-mer frequency, TF over GST control) | 1.04 fold enrichment (6-mer frequency, TF over GST control) | 1.08 fold enrichment (6-mer frequency, TF over GST control) | 1.13 fold enrichment (6-mer frequency, TF over GST control) | 1.01 fold enrichment (6-mer frequency, TF over GST control) | 1.07 fold enrichment (6-mer frequency, TF over GST control) | 1.03 fold enrichment (6-mer frequency, TF over GST control) | 1.08 fold enrichment (6-mer frequency, TF over GST control) | – | – | – | – | –
TCGTCA | 1.05 fold enrichment (6-mer frequency, TF over GST control) | 1.06 fold enrichment (6-mer frequency, TF over GST control) | 1.04 fold enrichment (6-mer frequency, TF over GST control) | 1.02 fold enrichment (6-mer frequency, TF over GST control) | 1.04 fold enrichment (6-mer frequency, TF over GST control) | – | 1.04 fold enrichment (6-mer frequency, TF over GST control) | 1.11 fold enrichment (6-mer frequency, TF over GST control) | 1.02 fold enrichment (6-mer frequency, TF over GST control) | 1.09 fold enrichment (6-mer frequency, TF over GST control) | – | – | 1.09 fold enrichment (6-mer frequency, TF over GST control) | 1.02 fold enrichment (6-mer frequency, TF over GST control) | 1.06 fold enrichment (6-mer frequency, TF over GST control) | 1.1 fold enrichment (6-mer frequency, TF over GST control) | 1.03 fold enrichment (6-mer frequency, TF over GST control)
